This is part of a sample that, as a whole, favours compounds with a hit. Of some 79,000 tested, about 15% had one in any assay. Rule as the data show it: active = growth inhibition above about 70%; inactive = the rest. Where a SMILES comes first, the peptide text is derived from it. Bridges are numbered along the chain shown (N, C = ends). [ ]: non-standard residue; d: D form. The star is where a group is joined. Cbz = O=C(OCc1ccccc1)*; Aib = CC(C)(N)C(=O)O; OBn = c1ccc(CO*)cc1; βAla = NCCC(=O)O
How the values were obtained:
[1] = NCI Yeast Anticancer Drug Screen. Data for the rad50 strain (AID 155);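 also: 0% = growth of vehicle-only cultures of the same strain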; details: S. cerevisiae rad50 strain growth inhibition; at 50.0 µM; stronger effect = higher value
Summary of the method: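 Cells are treated with compound, grown, and their growth is then scored against vehicle-only cultures of the same repair-deficient yeast strain.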

[2] = NCI Yeast Anticancer Drug Screen. Data for the mec2-1 strain (AID 157); details: S. cerevisiae mec2-1 strain, at 50.0 µM, stronger effect = higher value
Summary of the method: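 Compounds were applied to mec2-1 yeast cells. Their growth was then compared with that of vehicle-treated cultures to give growth inhibition.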

[3] = NCI Yeast Anticancer Drug Screen. Data for the sgs1 mgt1 strain (AID 161);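 also: 0% = growth of cultures given vehicle only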; details: S. cerevisiae sgs1 mgt1 strain, at 50.0 µM, stronger effect = higher value
Summary of the method: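 Percent growth inhibition was derived by comparing compound-exposed mutant yeast with vehicle-exposed cultures. The strain carries alterations in DNA damage repair.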

[4] = NCI Yeast Anticancer Drug Screen. Data for the cln2 rad14 strain (AID 165);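 also: 0% = growth equal to vehicle treated cultures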; details: S. cerevisiae cln2 rad14 strain, at 50.0 µM, stronger effect = higher value
Summary of the method: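 Strain: cln2 rad14 yeast, altered in cell cycle control and DNA damage repair. Read-out: growth inhibition vs vehicle.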

[5] = NCI Yeast Anticancer Drug Screen. Data for the bub3 strain (AID 167); details: S. cerevisiae bub3 mutant strain, at 50.0 µM, stronger effect = higher value
Summary of the method: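 Part of a panel of yeast mutants defective in DNA damage repair or cell cycle regulation. Each strain is grown with compound, and inhibition is calculated relative to solvent-treated cultures.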

[6] = NCI Yeast Anticancer Drug Screen. Data for the mlh1 rad18 strain (AID 175); details: S. cerevisiae mlh1 rad18 strain growth inhibition; at 50.0 µM; stronger effect = higher value
Summary of the method: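 A repair-deficient yeast strain is exposed to test compound, and growth is scored relative to vehicle-treated controls.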

Measured: growth inhibition

CCCCCCCCCCCCCCCCOCC(COS(C)(=O)=O)OS(C)(=O)=O (stereo not drawn)
inactive: [1] 20% | [2] 2.15% | [3] 12.2% | [4] 33.3% | [5] 7.9% | [6] 1.5%

CCN(CC)CCCNc1c2c(nc3c(OC)cccc13)CCCC2
inactive: [1] -38.4% | [2] 10.7% | [3] -6.7% | [4] -41.6% | [5] 5.95% | [6] -2.45%

CCOc1cc[n+](C)c2ccc(C)cc12
inactive: [1] 13.6% | [2] 12.8% | [3] 11.3% | [4] 16.3% | [5] 21.5% | [6] 26.7%

CCCC[n+]1cccc(C(N)=O)c1
inactive: [1] -3.55% | [2] -19.9% | [3] 3.35% | [4] 0.4% | [5] 12.8% | [6] -2.15%

Cc1cc(C(=O)C(C(c2ccccc2)N2CCOCC2)N2CCOCC2)ccc1Cl (stereo not drawn)
inactive: [1] 4.6% | [2] 7.15% | [3] 12.8% | [4] -1.35% | [5] 10.8% | [6] 26.9%

ClC1(Cl)CC1c1ccccc1 (stereo not drawn)
inactive: [1] 0.1% | [2] 11.9% | [3] 6.8% | [4] -9.7% | [5] 1.45% | [6] 14.7%

O=C(O)C1SCCS1
inactive: [1] 15.4% | [2] 14.7% | [3] 19.1% | [4] 21.8% | [5] 22.1% | [6] 12.8%

CC[N+]1(C)CCOCC1
inactive: [1] -13.7% | [2] 3.35% | [3] -8.65% | [4] -21.9% | [5] -5.2% | [6] -8.15%

O=C(NNc1ccccc1)NNc1ccccc1 (tested in a mixture with another compound)
inactive: [1] 11.1% | [2] -0.45% | [3] -0.9% | [4] 23.8% | [5] -12.2% | [6] 1.65%

NCCCn1c2ccccc2c2cnccc21
inactive: [1] 7.2% | [2] 4.15% | [3] 2.15% | [4] -6.65% | [5] 1.05% | [6] -20.2%

COC1=CC(=O)N(C)C(O)C1(C#N)OC1OC(CO)C(O)C(O)C1O (stereo not drawn)
inactive: [1] 5.25% | [2] -12.8% | [3] -7.5% | [4] 18.6% | [5] -17.9% | [6] -40.9%

O=C(Cn1ccccc1=O)c1ccc(F)cc1
inactive: [1] 9.65% | [2] -0.15% | [3] 0% | [4] -18.6% | [5] 1.7% | [6] -8.25%

COc1ccc(C(Cc2ccccc2)Nc2ccccc2)cc1 (stereo not drawn)
inactive: [1] 4.1% | [2] -6.7% | [3] 28.6% | [4] -17% | [5] -0.95% | [6] -1.2%

CC(C)CC(NC(c1ccccc1)P(=O)(O)O)C(=O)O (stereo not drawn)
inactive: [1] -4.15% | [2] -13.2% | [3] -22.1% | [4] -9% | [5] -8.3% | [6] -27.1%

CC(=O)NC(C=O)C(O)C(O)C(O)C(=O)O (stereo not drawn)
inactive: [1] 21.7% | [2] -11.4% | [3] 2.3% | [4] 23.1% | [5] 8% | [6] 10.5%

C=CC1CC(NC(=O)OC)C(=O)O1 (stereo not drawn)
inactive: [1] 1.05% | [2] 5.2% | [3] 8.45% | [4] -38.1% | [5] 14.3% | [6] -3.25%

O=C1NC(=O)C(c2ccc3c(c2)OCO3)N1 (stereo not drawn)
inactive: [1] -3.25% | [2] -10.6% | [3] -6% | [4] -30.9% | [5] -23.3% | [6] 7.05%

CC(=O)Oc1ccc2ccccc2c1CN(C(C)=O)c1ccc(C)cc1
inactive: [1] -7.45% | [2] -22.7% | [3] -10.1% | [4] -19.4% | [5] 1.7% | [6] -28.4%

Cc1ccc(NC(=O)CC(=O)CC(C)C)cc1C
inactive: [1] -22.2% | [2] -24.8% | [3] -17.4% | [4] 0.75% | [5] -37% | [6] -10.8%

CC(C)=CCCC(=O)C(c1nc2nnc(N)n2[nH]c1=O)c1nc2nnc(N)n2[nH]c1=O
inactive: [1] 13.3% | [2] 13.6% | [3] -1.95% | [4] 17.8% | [5] 1.6% | [6] -7.55%

O=S(O)CCCCCSSCCCCSSCCCCCS(=O)O
inactive: [1] 7.6% | [2] -0.15% | [3] 11.5% | [4] 10.3% | [5] 12.8% | [6] 27.4%

CCOC(=O)C(NCc1cccc(C(F)(F)F)c1)(NC(=O)c1ccccc1)C(F)(F)F (stereo not drawn)
inactive: [1] 12.2% | [2] -0.95% | [3] -1.95% | [4] 17.9% | [5] 8.4% | [6] 25%

c1ccc(C(N2CCNCC2)N2CCNCC2)cc1
inactive: [1] -2.05% | [2] 8% | [3] 10.1% | [4] -3.6% | [5] -9.3% | [6] 17%

CCCC1([N+](=O)[O-])CCC(C)(O)C(/C(C)=N\O)C1 (stereo not drawn)
inactive: [1] 7.05% | [2] -9.5% | [3] 25.5% | [4] -0.15% | [5] 26.1% | [6] 40.2%

O=C(O)C(CS(=O)(=O)O)S(=O)(=O)O (stereo not drawn)
inactive: [1] -10.3% | [2] -18.2% | [3] -1.9% | [4] -7.15% | [5] 3.15% | [6] -10.5%

CC(Oc1ccccc1)C(=O)Nc1ccc(F)cc1 (stereo not drawn)
inactive: [1] -1% | [2] 9.5% | [3] 17.8% | [4] -11.1% | [5] 35.9% | [6] 17.6%

Nn1c(=O)[nH]c2ncn(Cc3ccccc3)c2c1=O
inactive: [1] 4.3% | [2] -21.9% | [3] 9.2% | [4] 16.9% | [5] -3% | [6] 3.35%

Cn1c2ccccc2n2c(=O)c3c(c(C#N)c12)CCCC3
inactive: [1] -31.1% | [2] -35.2% | [3] -3.1% | [4] -0.35% | [5] -20.6% | [6] -21.7%

O=[N+]([O-])c1ccc(N/N=C/CCCCl)c([N+](=O)[O-])c1
inactive: [1] 6.6% | [2] -17.3% | [3] 13.2% | [4] 12.4% | [5] 11.1% | [6] 9.05%

CCOC(=O)c1c(N)sc2c1C(C(=O)OCC)CC2 (stereo not drawn)
inactive: [1] -8.95% | [2] 7.1% | [3] -8.05% | [4] -0.8% | [5] 14.8% | [6] 19.9%

O=S(=O)(c1ccccc1)N1N=C2c3ccccc3CCC[C@H]2C1c1ccccc1 (stereo partly drawn)
inactive: [1] 51.1% | [2] -16.4% | [3] -12.7% | [4] -49.7% | [5] 4.85% | [6] 4.85%

COc1ccc(C=Nc2cc([N+](=O)[O-])ccc2O)cc1
inactive: [1] 8.5% | [2] -2.75% | [3] 3.75% | [4] -9.45% | [5] 25.5% | [6] 3%

CC1(C)NC(=O)C(NC(=O)C(CC(=O)OCc2ccccc2)NC(=O)OCc2ccccc2)CCCCNC(=O)CCNC1=O (stereo not drawn) (Cbz-D(OBn)K[Aib][βAla]; lactam 2-C; configuration not given here)
inactive: [1] -0.7% | [2] -11.6% | [3] -7.95% | [4] 20.4% | [5] -2.35% | [6] 1.3%

CC(=O)Nc1ccc(C(N)=S)cc1
inactive: [1] 11.8% | [2] 7.5% | [3] 3.25% | [4] 5.4% | [5] 10.5% | [6] 4.1%

CN(N=O)c1c([N+](=O)[O-])cc2c(c1[N+](=O)[O-])Cc1ccccc1-2
inactive: [1] 0.4% | [2] -4.3% | [3] -8.8% | [4] 17.6% | [5] 14.7% | [6] 19.4%

CCCCCc1c(C)nc(N)[nH]c1=O
inactive: [1] -3.95% | [2] 0.7% | [3] 1.2% | [4] -40% | [5] -15.4% | [6] -5.45%

CN(NC(=O)Nc1cccc2ccccc12)c1ccccc1
inactive: [1] -4.7% | [2] -16.2% | [3] 14.7% | [4] -63.8% | [5] 1.65% | [6] -6.85%

CCOC1(NC(=O)N(C)C)C2CCCC21 (stereo not drawn)
inactive: [1] 3.4% | [2] -4.15% | [3] -0.1% | [4] -29.9% | [5] 2.1% | [6] -6.5%
